Data on eleven substances can be found in ChEMBL document CHEMBL1201862, “PubChem BioAssay data set” (2004).

In all, about 57,000 sequences went through this assay and about 4,000 (7%) were called active. Rule as the data show it: active = GI50 up to about 1.1 µM and inactive = higher. Not all results are given here. Potency and affinity values are given separately.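 The compound was tested at five concentrations on cells cultured in 96-well plates, with a 48-hour exposure period. The concentration for 50% growth inhibition is given as GI50.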

In this assay the test system is M14. In words: NCI tumour cell line growth inhibition, 48 h.
Turning to “mu-(1,7-nanodiamine-N,N')bis-(cis-aminedichloroplatimum (II)), CHEMBL2146215”, the GI50 was 7.78 µM. As for “cis-Bis[[(trimethylsilyl)methyl]amino]tetrachloroplatinum(IV), CHEMBL2146191”, the GI50 was determined as 3.5 µM.

Take “[Bis(aminomethyl)dimethylsilane]dichloroplatinum (II), CHEMBL2146201”: the GI50 is 22.9 µM. Then “[Bis(aminomethyl)diethylsilane]tetrachloroplatinum(IV), CHEMBL2146203”, with 1.38 µM; and “[Bis(aminomethyl)tetramethylenesilane]dichloropaltinum(II), CHEMBL2146205”, with 13.5 µM. Then “[Bis(aminomethyl)ethylmethylsilane]tetrachloroplatinum(IV), CHEMBL2146192”, with 2.68 µM; and “[Bis(aminomethyl)tetramethylenesilane]tetrachloropaltinum(IV), CHEMBL2146189”, with 6.11 µM. Then CISPLATIN, CHEMBL11359, with 1.95 µM; and “[Bis(aminomethyl)dimethylsilane]tetrachloroplatinum(IV), CHEMBL2146190”, with 7.45 µM.

Turning to “[Bis(aminomethyl)pentamethylenesilane]tetrachloropaltinum(IV), CHEMBL2146204”, the GI50 was determined as 2.13 µM. Then “[Bis(aminomethyl)pentamethylenesilane]dichloropaltinum(II), CHEMBL2146202”, with 1.92 µM.
